In the library only some 2.4% were active in any assay of this set; here they are far more common.
D2 PAM-1 – potentiates the human D2 dopamine receptor allosterically. 360,000 compounds, 0.23% hits. potentiation, % (no concentration beside the values). P14416. DiscoveRx D2 beta-arrestin cells, luminescence, 90 min; 100% = 57 uM dopamine signal; in the data active means potentiation above about 50%
Target sequence (P14416 whole entry, looked up): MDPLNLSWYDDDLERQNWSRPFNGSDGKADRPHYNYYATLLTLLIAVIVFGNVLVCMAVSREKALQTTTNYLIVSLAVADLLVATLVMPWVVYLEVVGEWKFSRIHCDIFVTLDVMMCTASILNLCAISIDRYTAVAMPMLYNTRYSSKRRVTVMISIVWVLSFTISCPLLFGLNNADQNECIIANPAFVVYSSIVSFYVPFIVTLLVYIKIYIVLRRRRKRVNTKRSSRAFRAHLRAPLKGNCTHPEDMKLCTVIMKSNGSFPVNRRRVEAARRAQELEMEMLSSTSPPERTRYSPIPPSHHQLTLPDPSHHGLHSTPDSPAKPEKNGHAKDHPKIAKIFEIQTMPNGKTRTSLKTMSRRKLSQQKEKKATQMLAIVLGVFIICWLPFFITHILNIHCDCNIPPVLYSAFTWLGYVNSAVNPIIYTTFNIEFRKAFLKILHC
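PathHunter D2 cells, attached overnight at 37 deg C, received compound in DMSO plus dopamine at EC20 (50 nM final) for 90 min at 37 deg C. Beta-arrestin recruitment was read as luminescence after 1 h with detection reagent at ambient temperature.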
D2 ag-1 – agonists of human D2 dopamine receptor (beta-arrestin); DiscoveRx PathHunter D2 beta-arrestin, luminescence, 90 min; 100% = 57 uM dopamine signal; activation, % (no concentration beside the values); 360,000 compounds, 0.084% hits; in the data active means activation above about 40%
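Agonist mode: compounds alone added to overnight-plated D2 PathHunter cells for 90 min at 37 C, with 57 uM final dopamine (EC100) defining full response. Beta-arrestin recruitment detected by chemiluminescent reagent, read after 1 h at ambient temperature.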
D2 PAM-2 – positive allosteric modulators of human D2 dopamine receptor; P14416; HEK293 T-REx D2, calcium flux, EC20 dopamine potentiation; potentiation, % at 10 µM; 340,000 compounds, 0.34% hits;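 active means potentiation over 3 SD above the plate norm, cut at about 30% in these data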; further: 0% is about no effect
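Calcium flux readout, no-wash dye, 1 read/s. Inducible HEK293 Trex D2 line, overnight 30 C. Compound alone 180 s (agonist flags), then EC20 dopamine, another 180 s to score potentiation.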
D2 antag – antagonizes the human D2 dopamine receptor. 340,000 compounds, 2% hits. HEK293 TREx D2 cells, calcium flux, dopamine EC80. inhibition, % at 10 µM; in the data active means inhibition above about 30%; inactive means below that, where a call was filed; further: 0% is about no effect
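Read-out: kinetic calcium fluorescence (1 cycle/s) in inducible HEK293 T-REx D2 cells after an EC80 dopamine addition that followed 180 s compound preincubation. Loss of the dopamine response indicates antagonism.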
D2 ag-2 – agonists of human D2 dopamine receptor | HEK293 T-REx D2 cells, calcium flux agonist mode | activation, % at 2 µM | P14416 | 340,000 compounds, 0.53% hits;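 active means activation over 3 SD above normal in the single-dose calcium agonist read, cut at about 30% in these data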; further: 0% is about no effect
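HEK293 Trex D2 cells, tetracycline-induced, o/n 30 C 5% CO2; no-wash Ca dye, RT 30–90 min; 10-cycle baseline, 23 nl cpd added, kinetic Ca read 180 s; agonist hits = positive Ca response.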
* marks the source's active call; other numbers are inactive results; ? = inconclusive; / = not tested or not shown; ! = not active in a repeat.

SMILES	D2 PAM-1	D2 ag-1	D2 PAM-2	D2 antag	D2 ag-2
COc1cc(CN(CC2CCCO2)C(=O)c2ccc(F)cc2)cc(OC)c1OC (configuration not stated)	/	/	-8	/	0
COc1ccc(-c2cc(C(C)=O)c(C)n2CCC(=O)Nc2ccc(C(F)(F)F)cc2)cc1	/	/	-4	/	0
C/C(=N\NC(=O)c1nnn(-c2nonc2N)c1-c1cccs1)c1ccc(C)cc1	1	-9	7	11	8
O=S(=O)(NCc1nc2cccnc2n1Cc1ccccc1)c1ccc2c(c1)CCCC2	/	/	1	/	-8
Cc1cc(NC(=O)COc2coc(CN3CCN(c4ccc(F)cc4)CC3)cc2=O)no1	-7	-1	2	-6	-1
COc1ccccc1N1CCN(c2ccc(=O)n(CC(=O)Nc3cc(F)ccc3C)n2)CC1	/	/	-2	/	-1
Cc1ccc(C)c(OCCC(=O)OCC(=O)N2c3ccccc3NC(=O)C2(C)C)c1	-15	-3	-3	42*	0
O=C(c1ccc(CSc2nc3ccncc3n2Cc2cccc(F)c2)cc1)N1CCCCC1	/	/	23	/	0
CC1=C(C(=O)OCC2CCCO2)C(c2coc3ccc(C)cc3c2=O)C2=C(CCCC2=O)N1 (configuration not stated)	-6	-4	31*	-5	0
CCCOc1ccc(CNC(=O)c2ccc3c(c2)N(CC)CCS3)cc1	-10	-3	-15	50*	1
CCC1=Nc2cc(C(=O)NC3CCCC3)ccc2Sc2ccc(Br)cc21	/	/	-6	/	0
CC1(C(=O)OCC(=O)NC(=O)NCc2ccccc2)CC1(Cl)Cl (configuration not stated)	0	-2	6	31*	1
COCCNC(=O)CN(c1cc(Cl)ccc1OC)S(=O)(=O)c1ccc(C)c([N+](=O)[O-])c1	-6	-4	-4	59*	0
Cc1cc(C(=O)NCc2ccc(S(N)(=O)=O)cc2)c(C)o1	-4	-2	-4	30*	0
COC(=O)CC(NS(=O)(=O)c1cccs1)c1cccc2ccccc12 (configuration not stated)	-3	-2	2	46*	0
COc1ccc(NC(=O)CSc2nc(-c3ccc(C)cc3)cc(C(F)(F)F)c2C#N)cc1	-4	0	31*	/	/
Cc1ccc(-n2nc3c([n+]2[O-])CCc2nonc2-3)cc1	-3	7	4	53*	-2
Cc1ccc2nc(NC(=O)CSc3nc4c(c(=O)n3C)SC(C)C4)sc2c1 (configuration not stated)	17	4	32*	-3	0
COc1ccc(NC(=O)CCCc2nnc3n(C(C)C)c(=O)c4sccc4n23)cc1Cl	/	/	-5	/	0
O=S(=O)(c1ccc(N=C2NN=C(c3cc(F)ccc3F)CS2)cc1)N1CCOCC1	15	-3	30*	18	0
COc1ccc(N2CC(NC(=O)C(c3ccccc3)c3ccccc3)CC2=O)cc1OC (configuration not stated)	/	/	9	/	0
CCOC(=O)C1=C(O)C(=O)N(c2ccc(S(N)(=O)=O)cc2)C1c1ccc(OC)cc1OC (configuration not stated)	2	-1	42*	-12	0
Cc1ccc(C(=O)Nc2ccc3nc(SCC(=O)N4CCCc5ccccc54)sc3c2)cc1	/	/	-3	/	1
CCN1CCN(c2ccc(S(=O)(=O)N3CCOCC3)cc2NC(=O)CCOc2ccccc2)CC1	-27	-4	-18	32*	1
CCCCN(c1ccccc1)c1ncnc2c1cnn2-c1ccc(Cl)cc1	/	/	3	/	0
CCCCCSc1nc2sc3c(c2c(=O)n1-c1ccccc1)CCN(C(C)=O)C3	/	/	-4	/	-1
N/C(=N\OC(=O)c1cccc(Br)c1)c1ccccc1	?	11	-6	7	-1
c1nnc(-c2ccc3c(c2)OCO3)o1	5	4	-2	31*	1
O=C(Nc1nccs1)c1cccc(N2C(=O)c3cccc4c([N+](=O)[O-])ccc(c34)C2=O)c1	75*	14	6	-1	6
O=c1[nH]c(C2CCN(S(=O)(=O)c3ccccc3)CC2)nc2c1nnn2Cc1cccc(Cl)c1	-1	1	5	32*	0

Screens (PubChem BioAssay)
